Measured values reported in PubChem BioAssay (NCI).
Compounds without any hit were thinned out: in the full panel of roughly 83,000, 20% have a hit.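 Step 1: grow cells in 96-well plates. Step 2: add test compound at a single concentration. Step 3: incubate 48 h. Step 4: record percent growth.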 Values without a mark were called inactive. Active and inactive are the calls of the source. How the source made its calls: active means growth percent below 10; inactive means the rest.

The compounds below were run on COLO 205 colon (assay: NCI-60 one-dose screen, 48 h (100 = growth as untreated, 0 = no growth, -100 = all killed)). Conditions: 10 µM unless noted.

Row | Compound | growth
1 | COc1cccc(/C=C2\Oc3cc(OCCN4CCCC4)ccc3C2=O)c1 | 93.8%
2 | COc1ccc(-c2nc3ccc(-c4nc5ccc(N6CCN(c7ccncc7)CC6)cc5[nH]4)cc3[nH]2)cc1OC | 13.3%
3 | Cc1ccc(C2=NN3C(C2)c2cc(Br)ccc2OC32CCN(Cc3ccccc3)CC2)o1 (centres undefined) | 105%
4 | COc1cc2c(cc1-c1c(C)noc1C)ncc1nc(-c3ccccn3)n([C@H](C)COC(F)F)c12 | 29.8%
5 | Cc1oc(-c2ccc(Cl)cc2Cl)cc1C(=O)Nc1nccs1 | 87.9%
6 | COc1ccc2c(c1)c(-c1nonc1-c1cn(C)c3ccccc13)cn2C | 17.7%
7 | COC(=O)c1ccc(NC(=O)c2ccc(-c3cccc([N+](=O)[O-])c3)o2)cc1 | 108%
8 | COc1cccc(C2=NN3C(C2)c2cc(Br)cc(OC)c2OC32CCN(Cc3ccccc3)CC2)c1 (centres undefined) | 107%
9 | O=C1c2cc3c(cc2-c2c1c1cc(F)c(F)cc1c(=O)n2CCCn1ccnc1)OCO3 | -4.37% (active)
10 | Cc1ccc2c(C(C[N+](=O)[O-])c3ccccc3F)c(-c3ccccc3)[nH]c2c1 (centres undefined) | 32.3%
11 | Cc1ccccc1COc1ccc(-c2onc(C)c2-c2ccc(Cl)cc2)cc1 | 71%
12 | COC[C@H](C)n1c(C2CCOCC2)nc2cnc3cc(-c4c(C)noc4C)c(OC)cc3c21 | 28.9%
13 | C#CCOc1ccc2ncnc(NCc3cccc(NC(=O)CCl)c3)c2c1 | 54% [8.25 µM]
14 | COc1cc(-c2nn(C)nc2-c2cc3ccccc3s2)cc(OC)c1OC | -14.5% (active)
15 | O=C1NC(=S)N[C@H]1CC(=O)n1cnc2ccccc21 | 111%
16 | O=S(=O)(Nc1ccc(I)cc1F)c1ccc(-c2cnc(C3CC3)o2)cc1 | 68.4%
17 | CC[C@@H](C(=O)[C@@H](C)[C@@H](O)[C@H](C)[C@@H]1O[C@@H]([C@@H](CC)C(=O)O)CC[C@@H]1C)[C@H]1OC2(C=C[C@@H](O)[C@]3(CC[C@@](C)([C@H]4CC[C@](O)(CC)[C@H](C)O4)O3)O2)[C@H](C)C[C@@H]1C (some centres undefined) | 17.1%

Row | Compound | growth
18 | CCOC(=O)c1csc(NC(=O)COc2cccc(/C=C3\CSc4ccccc4C3=O)c2)n1 | 87.9%
19 | CN1CCN(c2ccc3nc(-c4ccc(OCCCCN5CCN(CCCCN6C(=O)c7cccc8cccc(c78)C6=O)CC5)cc4)[nH]c3c2)CC1 | 77.8%
20 | Cc1ncc(C(=O)Nc2ccc(CN3CCN(C)CC3)c(C(F)(F)F)c2)cc1C#Cc1cnc2cccnn12 | -41.5% (active)
21 | Cc1nc2c3c(-c4ccccc4)c(-c4ccccc4)oc3ncn2n1 | 110%
22 | O=C(N/N=C/c1ccccc1O)c1ccccc1Nc1ccnc(C(F)(F)F)c1 | 14.7%
23 | COC(=O)[C@]12CCC(C)(C)C[C@H]1[C@H]1C(=O)C[C@@H]3[C@@]4(C)c5c([nH]c6ccccc6c5=O)C(C)(C)[C@@H]4CC[C@@]3(C)[C@]1(C)CC2 | 77.5%
24 | COc1ccc(-c2n[nH]nc2-c2csc3ccccc23)cc1OC | 34.7%
25 | O=C1c2ccccc2C(=O)c2c(N=Nc3[nH]c(=S)[nH]c3O)cccc21 | 19%
26 | Cn1c(NCCc2ccc(O)c(O)c2)nc2c1c(=O)n(Cc1ccc(Br)cc1)c(=O)n2C | 50.5%
27 | Cc1ccc(/C=C2\SC(=S)N(CC(=O)NCCCN3CCOCC3)C2=O)cc1 | 111%
28 | Cc1ccc(C2Oc3ccccc3C3CC(c4cccs4)=NN32)cc1 (centres undefined) | 104%
29 | C=CC(=O)Nc1cccc(-c2nc(SC)nc(NCCc3ccc(OC)c(OC)c3)c2C#N)c1 | 77.8%
30 | Cc1nc(/N=C(\N)NC(=O)Nc2cccc([N+](=O)[O-])c2)sc1C | 90.6%
31 | COc1ccc(-n2nc(C)c3c(Nc4ccc(NC(=O)Nc5ccc(Cl)c(C(F)(F)F)c5)cc4)ncnc32)cc1 | -23.6% (active)
32 | O=C(/C=C/c1cccc([N+](=O)[O-])c1)c1ccc(O)c(CN2CCN(c3cc4c(cc3F)c(=O)c(C(=O)O)cn4C3CC3)CC2)c1 | 60.1%
33 | CCC([N+](=O)[O-])S(=O)(=O)c1ccc(C)cc1 (centres undefined) | 115%
34 | Cc1cn2c(/C=C3/C(=O)Nc4c3ccc3ccccc43)c(C(F)(F)F)nc2s1 | -49.4% (active)
